Data taken from PubChem BioAssay (NCI).
The panel holds about 83,000 compounds, 20% with a hit somewhere; the sample as a whole holds those more often.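 Growth was measured after 48 h exposure to one concentration of compound in 96-well plates. Values under 10 count as active.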 The source made the active and inactive calls.

How the values were obtained:
Experiment in all cases: NCI-60 one-dose screen, 48 h (100 = growth as untreated, 0 = no growth, -100 = all killed)
Conditions in all cases: 10 µM unless noted
SR leukemia = system: SR leukemia
RPMI-8226 leukemia = system: RPMI-8226 leukemia
OVCAR-8 ovarian = system: OVCAR-8 ovarian
OVCAR-5 ovarian = system: OVCAR-5 ovarian
OVCAR-4 ovarian = system: OVCAR-4 ovarian
SK-OV-3 ovarian = system: SK-OV-3 ovarian
IGROV1 ovarian = system: IGROV1 ovarian
OVCAR-3 ovarian = system: OVCAR-3 ovarian
HS 578T breast = system: HS 578T breast
NCI/ADR-RES ovarian = system: NCI/ADR-RES ovarian
T-47D breast = system: T-47D breast
MDA-MB-435 melanoma = system: MDA-MB-435 melanoma
SW-620 colon = system: SW-620 colon
MCF7 breast = system: MCF7 breast
HCT-116 colon = system: HCT-116 colon
HCC-2998 colon = system: HCC-2998 colon
KM12 colon = system: KM12 colon
BT-549 breast = system: BT-549 breast

Measured: growth

CNC(=O)c1cc(-n2ccc3cc(NC(=O)Nc4ccc(N5CCOCC5)c(C(F)(F)F)c4)ccc32)ccn1
inactive: OVCAR-8 ovarian 60.6% | OVCAR-5 ovarian 65.1% | OVCAR-4 ovarian 40.6% | SK-OV-3 ovarian 102% | IGROV1 ovarian 32.3% | OVCAR-3 ovarian 76.4% | HS 578T breast 32.2% | NCI/ADR-RES ovarian 47.9% | T-47D breast 47% | MDA-MB-435 melanoma 40.2% | SW-620 colon 62.5% | MCF7 breast 35.3% | HCT-116 colon 20.5% | HCC-2998 colon 87.4%
active: SR leukemia 9.16% | RPMI-8226 leukemia -26.7% | KM12 colon 7.44%

O=C(Nc1ccc2c(ccn2Cc2ccccn2)c1)c1ccnnc1
inactive: SR leukemia 101% | RPMI-8226 leukemia 94.4% | OVCAR-8 ovarian 104% | OVCAR-5 ovarian 95% | OVCAR-4 ovarian 68.3% | SK-OV-3 ovarian 105% | IGROV1 ovarian 80.3% | OVCAR-3 ovarian 106% | HS 578T breast 102% | NCI/ADR-RES ovarian 114% | T-47D breast 97.9% | MDA-MB-435 melanoma 98.3% | SW-620 colon 101% | MCF7 breast 102% | HCT-116 colon 93.2% | HCC-2998 colon 120% | KM12 colon 99.4%

COC[C@]12CCC(C)(C)C[C@H]1C1=CC[C@@H]3[C@@]4(C)CCCNC(C)(C)[C@@H]4CC[C@@]3(C)[C@]1(C)CC2
inactive: OVCAR-8 ovarian 52.2% | SK-OV-3 ovarian 75.9% | T-47D breast 28.8%
active: SR leukemia -55% | RPMI-8226 leukemia -34.8% | OVCAR-5 ovarian 5.67% | OVCAR-4 ovarian -18.9% | IGROV1 ovarian -54.4% | OVCAR-3 ovarian -46.9% | HS 578T breast -44.6% | NCI/ADR-RES ovarian -88% | MDA-MB-435 melanoma -76.3% | SW-620 colon -61.6% | MCF7 breast -71% | HCT-116 colon -89.6% | HCC-2998 colon -91.2% | KM12 colon -25.6%

Nc1nc(Nc2ccccc2SSc2ccccc2Nc2nc(N)nc(-c3ccccc3)n2)nc(-c2ccccc2)n1
active: SR leukemia -47%
inactive: RPMI-8226 leukemia 11.2% | OVCAR-8 ovarian 73.9% | OVCAR-5 ovarian 107% | OVCAR-4 ovarian 63% | SK-OV-3 ovarian 130% | IGROV1 ovarian 52.2% | OVCAR-3 ovarian 90.3% | HS 578T breast 84.3% | NCI/ADR-RES ovarian 14.9% | T-47D breast 74.7% | MDA-MB-435 melanoma 90.6% | SW-620 colon 70.5% | MCF7 breast 68.3% | HCT-116 colon 61.3% | HCC-2998 colon 110% | KM12 colon 22.1%

O=C(NCCN1CCCC1)c1ccc(-c2nc3ccc4[nH]ncc4c3c3c2CCCC3)cc1
inactive: OVCAR-8 ovarian 10.9% | OVCAR-5 ovarian 23.5% | OVCAR-4 ovarian 16% | NCI/ADR-RES ovarian 93.2% | T-47D breast 23% | MDA-MB-435 melanoma 12.3%
active: SR leukemia -24.4% | RPMI-8226 leukemia -15% | SK-OV-3 ovarian 0.026% | IGROV1 ovarian 1.22% | OVCAR-3 ovarian 1.47% | HS 578T breast -1.99% | BT-549 breast -33.4% | SW-620 colon 1.5% | MCF7 breast -9.45% | HCT-116 colon 1.82% | HCC-2998 colon -1.05% | KM12 colon 1.12%

Nc1ncc(-c2ccc3ncnc(N4CCc5cc(F)c(Cl)cc54)c3c2)cn1
inactive: SR leukemia 18% | OVCAR-8 ovarian 33.5% | OVCAR-5 ovarian 19.8% | OVCAR-4 ovarian 31.7% | SK-OV-3 ovarian 20.5% | OVCAR-3 ovarian 13.5% | NCI/ADR-RES ovarian 38.4% | T-47D breast 13.5% | MDA-MB-435 melanoma 27.1% | SW-620 colon 40.7% | MCF7 breast 11.9% | HCT-116 colon 20.5% | HCC-2998 colon 31.6% | KM12 colon 50.6%
active: RPMI-8226 leukemia -14.7% | IGROV1 ovarian -11.2% | HS 578T breast -12.8%

O=C(Nc1ccc2c(ccn2Cc2ccccn2)c1)c1cnccn1
inactive: SR leukemia 92.7% | RPMI-8226 leukemia 93.7% | OVCAR-8 ovarian 105% | OVCAR-5 ovarian 96.8% | OVCAR-4 ovarian 76% | SK-OV-3 ovarian 109% | IGROV1 ovarian 79.7% | OVCAR-3 ovarian 110% | HS 578T breast 104% | NCI/ADR-RES ovarian 107% | T-47D breast 101% | MDA-MB-435 melanoma 100% | SW-620 colon 93.7% | MCF7 breast 98.1% | HCT-116 colon 100% | HCC-2998 colon 115% | KM12 colon 100%

O=C(Nc1ccc(N=Cc2c(O)[nH]c3ccccc23)cc1)Nc1nccs1
active: MDA-MB-435 melanoma -52.7%
inactive: SR leukemia 10.7% | RPMI-8226 leukemia 83.6% | OVCAR-8 ovarian 55.7% | OVCAR-5 ovarian 60.4% | OVCAR-4 ovarian 40.6% | SK-OV-3 ovarian 55% | IGROV1 ovarian 29.5% | OVCAR-3 ovarian 15.4% | HS 578T breast 31.5% | NCI/ADR-RES ovarian 40.8% | T-47D breast 41.2% | SW-620 colon 21.4% | MCF7 breast 22.7% | HCT-116 colon 27% | HCC-2998 colon 73.9% | KM12 colon 59.2%

COc1cc(-c2nn(C(C)(C)C)cc2-c2ccnc(NCCCNS(=O)(=O)c3ccc(C)cc3)n2)ccc1Cl
inactive: SR leukemia 51.3% | RPMI-8226 leukemia 88.9% | OVCAR-8 ovarian 89.8% | OVCAR-5 ovarian 88.1% | OVCAR-4 ovarian 56.3% | SK-OV-3 ovarian 106% | IGROV1 ovarian 62.8% | OVCAR-3 ovarian 95.5% | HS 578T breast 76.6% | NCI/ADR-RES ovarian 89.8% | T-47D breast 84.6% | MDA-MB-435 melanoma 92.2% | SW-620 colon 93.7% | MCF7 breast 79.8% | HCT-116 colon 67.4% | HCC-2998 colon 115% | KM12 colon 94%

CC(=O)Nc1cccc(Nc2nc(N[C@H](C)c3ccccc3)c3ccccc3n2)c1
active: SR leukemia -7.47% | RPMI-8226 leukemia -20.3%
inactive: OVCAR-8 ovarian 74.8% | OVCAR-5 ovarian 70.6% | OVCAR-4 ovarian 34.9% | SK-OV-3 ovarian 94.8% | IGROV1 ovarian 51.8% | OVCAR-3 ovarian 55.9% | HS 578T breast 80.5% | NCI/ADR-RES ovarian 39.1% | T-47D breast 78.8% | MDA-MB-435 melanoma 24.3% | SW-620 colon 61.5% | MCF7 breast 27.8% | HCT-116 colon 31% | HCC-2998 colon 88.7% | KM12 colon 55.9%

CC(=O)c1ccc(Nc2nc(SCC(C)C)nc(-c3ccc(F)cc3)c2C#N)cc1
inactive: SR leukemia 102% | RPMI-8226 leukemia 118% | OVCAR-8 ovarian 101% | OVCAR-5 ovarian 113% | OVCAR-4 ovarian 115% | SK-OV-3 ovarian 114% | IGROV1 ovarian 111% | OVCAR-3 ovarian 115% | HS 578T breast 122% | NCI/ADR-RES ovarian 110% | T-47D breast 106% | BT-549 breast 110% | MDA-MB-435 melanoma 111% | SW-620 colon 110% | MCF7 breast 114% | HCT-116 colon 108% | HCC-2998 colon 119% | KM12 colon 104%

C[C@@H](Nc1c(C#N)cnc2ccc(-c3cnc(Cl)c(NS(C)(=O)=O)c3)cc12)c1ccccc1
inactive: OVCAR-8 ovarian 16.3% | NCI/ADR-RES ovarian 31.5% | HCC-2998 colon 16.7% | KM12 colon 15.1%
active: SR leukemia -14.1% | RPMI-8226 leukemia -34.9% | OVCAR-5 ovarian 4.76% | OVCAR-4 ovarian 0.536% | SK-OV-3 ovarian -7.04% | IGROV1 ovarian -30.4% | OVCAR-3 ovarian 4.33% | HS 578T breast -15.9% | T-47D breast 0.239% | MDA-MB-435 melanoma 8.87% | SW-620 colon 9.39% | MCF7 breast 6.51% | HCT-116 colon 4.05%

O=C(O)c1cn(C2CC2)c2cc(N3CCN(C(=O)CN4C(=O)CSC4=O)CC3)c(F)cc2c1=O
inactive: SR leukemia 99.3% | RPMI-8226 leukemia 126% | OVCAR-8 ovarian 105% | OVCAR-5 ovarian 99% | OVCAR-4 ovarian 86.4% | SK-OV-3 ovarian 113% | IGROV1 ovarian 82.6% | OVCAR-3 ovarian 108% | HS 578T breast 97.7% | NCI/ADR-RES ovarian 108% | T-47D breast 106% | MDA-MB-435 melanoma 98.6% | SW-620 colon 100% | MCF7 breast 98.8% | HCT-116 colon 98.8% | HCC-2998 colon 115% | KM12 colon 101%

CC1(C)CC[C@]2(C(=O)O)CC[C@]3(C)C(=CC[C@@H]4[C@@]5(C)CC/C(=N\OCCC#N)C(C)(C)[C@@H]5CC[C@]43C)[C@@H]2C1
inactive: SR leukemia 103% | RPMI-8226 leukemia 97.5% | OVCAR-8 ovarian 109% | OVCAR-5 ovarian 103% | OVCAR-4 ovarian 82.6% | SK-OV-3 ovarian 110% | IGROV1 ovarian 85.7% | OVCAR-3 ovarian 110% | HS 578T breast 107% | NCI/ADR-RES ovarian 116% | T-47D breast 104% | BT-549 breast 106% | MDA-MB-435 melanoma 101% | SW-620 colon 94.2% | MCF7 breast 95.5% | HCT-116 colon 96.4% | HCC-2998 colon 116% | KM12 colon 105%

C=C(C)[C@@H]1CC[C@]2(COCCCNCCC#N)CC[C@]3(C)[C@H](CC[C@@H]4[C@@]5(C)CC[C@H](OCCCNCCC#N)C(C)(C)[C@@H]5CC[C@]43C)[C@@H]12
active: SR leukemia -18.4%
inactive: RPMI-8226 leukemia 34% | OVCAR-8 ovarian 66.6% | OVCAR-5 ovarian 83.7% | OVCAR-4 ovarian 23.9% | SK-OV-3 ovarian 97.8% | IGROV1 ovarian 72.1% | OVCAR-3 ovarian 71% | HS 578T breast 72.6% | NCI/ADR-RES ovarian 37.3% | T-47D breast 53.3% | MDA-MB-435 melanoma 56.4% | SW-620 colon 64.7% | MCF7 breast 32.5% | HCT-116 colon 24.7% | HCC-2998 colon 31.8% | KM12 colon 64.4%

Nc1nc(Nc2ccccc2SSc2ccccc2Nc2nc(N)nc(-c3cccc(Br)c3)n2)nc(-c2cccc(Br)c2)n1
inactive: RPMI-8226 leukemia 59.6% | OVCAR-8 ovarian 68.4% | OVCAR-5 ovarian 95.5% | OVCAR-4 ovarian 73% | SK-OV-3 ovarian 131% | IGROV1 ovarian 54.9% | OVCAR-3 ovarian 100% | HS 578T breast 74.3% | NCI/ADR-RES ovarian 21.3% | T-47D breast 62.6% | MDA-MB-435 melanoma 93.9% | SW-620 colon 98.5% | MCF7 breast 69.2% | HCT-116 colon 47.8% | HCC-2998 colon 120% | KM12 colon 23.6%
active: SR leukemia -44%

COc1ccc(S(=O)(=O)NCCCNc2nccc(-c3cn(C(C)(C)C)nc3-c3ccc(Cl)c(OC)c3)n2)cc1
inactive: SR leukemia 48.8% | RPMI-8226 leukemia 84.7% | OVCAR-8 ovarian 87.9% | OVCAR-5 ovarian 90.3% | OVCAR-4 ovarian 58.9% | SK-OV-3 ovarian 103% | IGROV1 ovarian 57.9% | OVCAR-3 ovarian 97.5% | HS 578T breast 82.9% | NCI/ADR-RES ovarian 87.8% | T-47D breast 77.3% | MDA-MB-435 melanoma 89.6% | SW-620 colon 99.3% | MCF7 breast 82.4% | HCT-116 colon 66.6% | HCC-2998 colon 124% | KM12 colon 93%
